Compound activity: PubChem BioAssay, several laboratories
In the library only some 1.4% were active in any assay of this set; here they are far more common.
LYP inh 2: PTPN22 phosphatase inhibitors, primary screen, biochemical, DiFMUP fluorescence, 2 µM; Tyrosine-protein phosphatase non-receptor type 22 (Homo sapiens), Q9Y2R2; recombinant LYP catalytic domain; inhibition, % at 2 µM; 96,000 compounds, 0.21% hits;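 active = inhibition at 2 µM at or above a set limit, the screen mean plus 3 SD, cut at about 24% in these data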;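 note: 0% = DMSO with enzyme and 100% = enzyme fully blocked by orthovanadate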
S1P2 agonist: S1P2 receptor agonists, primary screen, cell-based. Sphingosine 1-phosphate receptor 2 (Homo sapiens), O95136. S1P2-expressing cell line, agonist reporter read-out. activation, % at 4.5 µM. 97,000 compounds, 0.46% hits; in the data active = activation above about 16%;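 note: 0% = vehicle low control and 100% = maximal reference agonist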
GALR2 agonist: GALR2 receptor agonists, primary screen, cell-based; AID 803, 2007; 140,000 compounds, 0.48% hits; activation, % (concentration not given with the values); GALR2-expressing cells, agonist activation read-out; in the data active = activation above about 5%, passing the limit was not always enough;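 note: 0% = vehicle buffer wells and 100% = reference agonist at full effect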
Target sequence (O43603 whole entry, looked up): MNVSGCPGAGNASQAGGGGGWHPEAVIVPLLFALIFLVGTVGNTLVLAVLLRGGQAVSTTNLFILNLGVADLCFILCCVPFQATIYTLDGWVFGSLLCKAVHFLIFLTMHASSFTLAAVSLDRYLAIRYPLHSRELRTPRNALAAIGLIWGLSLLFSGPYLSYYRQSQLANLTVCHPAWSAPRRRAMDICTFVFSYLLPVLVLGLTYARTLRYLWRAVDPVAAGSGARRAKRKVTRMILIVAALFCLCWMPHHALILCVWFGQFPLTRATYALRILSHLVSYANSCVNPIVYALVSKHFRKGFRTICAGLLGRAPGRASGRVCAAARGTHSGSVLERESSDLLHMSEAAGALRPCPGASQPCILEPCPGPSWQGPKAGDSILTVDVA
LYP act: LYP phosphatase activators, primary screen, biochemical, DiFMUP fluorescence, 2 µM; Tyrosine-protein phosphatase non-receptor type 22 (Homo sapiens), Q9Y2R2; recombinant LYP; 0 = plate median, 100 = signal doubled; activation, % at 2 µM; 96,000 compounds, 0.11% hits;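 active = activation at 2 µM above a set limit, the mean plus 5 SD, cut at about 37% in these data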
GALR2 blocker: GALR2 antagonists in receptor-expressing cells, primary screen | 140,000 compounds, 0.39% hits | Galanin receptor type 2 (Homo sapiens), O43603 | inhibition, % at 4 µM | AID 828, 2007 | antagonist mode; in the data active = inhibition above about 27%;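 note: cells stimulated with galanin 1-16 at roughly its EC80; 0% = agonist challenge control and 100% = basal control without agonist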
S1P2 blocker: human S1P2 receptor antagonists, primary screen, cell-based. inhibition, % at 5 µM. cell-based S1P2 antagonist assay, inhibition at 5 uM. 97,000 compounds, 0.21% hits. Sphingosine 1-phosphate receptor 2 (Homo sapiens), O95136; in the data active = inhibition above about 45%;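 note: CRE beta-lactamase reporter cells expressing human S1P2 stimulated with S1P; 0% = agonist at EC80 alone and 100% = agonist plus reference antagonist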
GALR2 agon conf: GALR2 agonists, retest of hits, confirmation, cell-based | shares compounds with GALR2 agonist | activation, % at 5.6 µM | 460 compounds, 10% hits | GALR2-expressing cells, agonist activation; in the data active = activation above about 8.4%;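 note: 0% = buffer-only vehicle wells and 100% = full reference agonist response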
BLA act counter: activators of NFAT-driven beta-lactamase reporter, confirmation, counter-screen for GALR2 agonist project, CHO NFAT-bla cells, FRET readout | shares compounds with GALR2 agonist | beta-lactamase FRET activation | activation, % at 5.6 µM | 460 compounds, 10% hits | AID 865, 2007;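 active = activation above the screen-wide mean activation plus 3 SD, cut at about 8% in these data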;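 note: 0% = DMSO with PBS wells and 100% = thapsigargin positive control wells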
* hit, by the source's call; nt = no result shown.

SMILES	LYP inh 2	S1P2 agonist	GALR2 agonist	LYP act	GALR2 blocker	S1P2 blocker	GALR2 agon conf	BLA act counter
COC(=O)Cn1c(=NC(=O)c2nc3ccccc3s2)sc2cc(S(C)(=O)=O)ccc21	nt	nt	39*	nt	-16	nt	0	2
COc1ccc(OC)c2sc(NC(=O)c3ccc(Cl)s3)nc12	-4	-11	-1	4	-16	5	nt	nt
CCOC(=O)/C(=C\Nc1ccccc1C(F)(F)F)Sc1ncc(C(F)(F)F)cc1Cl	-1	-3	10	0	-8	-11	-1	-3
O=C(NC(NC(=S)Nc1ccc(Cl)cc1Cl)C(Cl)(Cl)Cl)c1cccc([N+](=O)[O-])c1 (configuration not stated)	1	-5	-2	3	-16	33	nt	nt
CCCCCCc1cc2cc(S(=O)(=O)c3ccc(C)cc3)c(=O)oc2cc1O	nt	nt	45*	nt	-16	nt	15*	42*
COc1cc(-c2noc(CCCC(=O)NC3CCCCC3)n2)cc(OC)c1OC	10	-6	26*	-8	-5	-3	-1	-1
Cc1ccc(-c2nnn(CC(=O)N3CCCc4ccccc43)n2)cc1	-7	-6	-2	9	-6	9	nt	nt
Cc1nc2ccc(NC(=O)c3ccc(Cl)c(S(=O)(=O)N(C)c4ccccc4)c3)cc2s1	nt	nt	-2	nt	1	nt	nt	nt
Cc1c(/C=N/n2cnnc2)c2ccccc2n1C	-6	-3	12*	4	2	13	-1	-2
CCN(CC)c1ccc(C(=O)OCc2cc(=O)oc3cc(O)ccc23)cc1	-1	-4	1	6	-1	-6	nt	nt
O=C(CSc1ccc(Cl)cc1Cl)N1CCC(c2nc3ccccc3s2)CC1	4	-5	0	-6	-19	-33	nt	nt
O=C(CC(=O)c1ccccc1)Nc1cccnc1Cl	nt	nt	-2	nt	13	nt	nt	nt
Cc1ccccc1NC(=O)CC(O)(C(F)(F)F)C(F)(F)F	5	-3	-1	-1	2	6	nt	nt
CCCOC(=O)c1c(-c2ccc(C)cc2C)csc1NC(=O)C1C2CCC(O2)C1C(=O)O (configuration not stated)	nt	nt	-2	nt	-4	nt	nt	nt
CN(C)c1ccnc(N(Cc2ccccc2)Cc2ccccc2)c1C#N	4	-3	0	-2	-19	-8	nt	nt
N/C(=N\OC(=O)Oc1ccccc1)c1cccc([N+](=O)[O-])c1	nt	nt	-1	nt	5	nt	nt	nt
CNc1c([N+](=O)[O-])cnn1-c1ccc(Cl)cc1	4	-5	0	0	7	-3	nt	nt
CCC(CC)C(=O)NCCc1ccc(S(N)(=O)=O)cc1	-3	-4	10	5	2	2	0	-1
CC(C)NC(=S)NNC(=O)C12CC3CC(CC(C3)C1)C2	-8	-4	12*	7	3	-7	-1	-2
COc1ccc(C(O)(C(=O)NNc2ccc(C)cc2)c2cccs2)cc1 (configuration not stated)	-5	-7	-1	2	-2	6	nt	nt
Cc1nnc(NC(=O)CSCc2ccccc2)s1	-36	-7	-2	35	1	5	nt	nt
COc1cccc(N2CCN(c3ncnc4c3[nH]c3ccccc34)CC2C)c1 (configuration not stated)	nt	nt	0	nt	21	nt	nt	nt
CCOC(=O)c1ccc(NC(=S)N2CCSC2c2ccc(Cl)cc2)cc1 (configuration not stated)	nt	nt	8.8*	nt	-22	nt	9.4*	18*
CCOc1ccc(NC(=S)NC(=O)c2c(Cl)c(C)nn2C)c([N+](=O)[O-])c1	nt	nt	8.6*	nt	3	nt	1	2
O=C(COC(=O)C1CC2C=CC1C2)Nc1cccc(S(=O)(=O)N2CCCCCC2)c1 (configuration not stated)	nt	nt	-1	nt	1	nt	nt	nt
